Reference: PubChem BioAssay (NCATS)
Results filed as inconclusive are left out. Active and inactive are the calls of the source. Unless noted, calls come from the whole dose curve.

Assays:
[1] = biological target: Bile acid receptor (Homo sapiens) (UniProt Q96RI1); assay: qHTS assay for small molecule agonists of farnesoid X receptor signaling (AID 588527); settings: HEK293T FXR-UAS-bla, beta-lactamase ratio, 16 h; activation: stronger effect = higher value;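 note: series mostly up to about 77 µM; 0% = vehicle basal and 100% = reference agonist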
Chain of Bile acid receptor (Homo sapiens) (Q96RI1 whole entry, looked up): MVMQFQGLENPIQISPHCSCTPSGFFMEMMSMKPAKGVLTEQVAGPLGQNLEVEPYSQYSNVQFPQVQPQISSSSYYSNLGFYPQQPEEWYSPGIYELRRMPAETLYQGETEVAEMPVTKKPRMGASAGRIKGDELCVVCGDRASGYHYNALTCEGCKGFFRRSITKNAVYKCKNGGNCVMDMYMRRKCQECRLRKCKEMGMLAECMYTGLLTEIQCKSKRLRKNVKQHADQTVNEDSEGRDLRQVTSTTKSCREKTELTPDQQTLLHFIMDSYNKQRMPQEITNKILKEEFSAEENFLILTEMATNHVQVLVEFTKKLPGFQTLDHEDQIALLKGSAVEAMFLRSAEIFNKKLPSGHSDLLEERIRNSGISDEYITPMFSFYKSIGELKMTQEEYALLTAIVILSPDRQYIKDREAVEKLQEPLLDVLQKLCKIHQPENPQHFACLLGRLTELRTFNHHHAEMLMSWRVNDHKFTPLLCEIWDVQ
In short: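 FXR-UAS-bla HEK293T, 10% dialyzed FBS; cpds up to 92 uM titration, 16 h 37 C; CCF4 dye 2 h RT; fluorescence. Normalized to chenodeoxycholic acid 100 uM (100%) and DMSO (0%); Hill fit gives EC50, efficacy.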

[2] = biological target: Peroxisome proliferator-activated receptor delta (Homo sapiens) (UniProt Q03181); assay: qHTS assay for small molecule agonists of peroxisome proliferator-activated receptor delta signaling (AID 588534);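 note: 0% = DMSO basal wells and 100% = positive control agonist at 10 µM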
Chain of Peroxisome proliferator-activated receptor delta (Homo sapiens) (Q03181 whole entry, looked up): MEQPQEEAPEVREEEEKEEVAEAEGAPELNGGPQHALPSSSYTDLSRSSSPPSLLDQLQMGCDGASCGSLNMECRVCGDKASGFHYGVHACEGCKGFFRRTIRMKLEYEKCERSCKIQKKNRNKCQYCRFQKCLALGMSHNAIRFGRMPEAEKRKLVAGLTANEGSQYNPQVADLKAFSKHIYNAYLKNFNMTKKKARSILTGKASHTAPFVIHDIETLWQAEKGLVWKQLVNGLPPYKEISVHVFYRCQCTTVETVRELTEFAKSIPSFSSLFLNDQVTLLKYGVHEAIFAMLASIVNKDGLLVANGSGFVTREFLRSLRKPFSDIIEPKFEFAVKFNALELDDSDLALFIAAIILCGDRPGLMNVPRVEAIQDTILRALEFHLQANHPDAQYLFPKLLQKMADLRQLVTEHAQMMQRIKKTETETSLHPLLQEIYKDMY
In short: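 Fluorescence from CCF4 substrate cleavage by beta-lactamase reporter, read 2 hrs at RT, measured agonist activity. Compounds were tested with 18 hrs exposure at 37 C. Concentration-response data fitted to Hill equation.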

[3] = qHTS assay for small molecule antagonists of peroxisome proliferator-activated receptor delta signaling (AID 588535; active = well fitted inhibition curve with a large enough effect in the signal ratio, with a control signal flat, not every such curve was filed as active; the % refers to the signal ratio;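 for max response: cells co-treated with a PPAR-delta agonist as stimulator during compound exposure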); settings: HEK293T PPARd-UAS-bla, beta-lactamase FRET ratio, 18 h; 460 nm channel
In short: (§1)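 HEK293T PPAR-delta-UAS-bla cells, 4000/well, 2% charcoal/dextran FBS; 5 h 37 C; cpd titration; 18 h 37 C; CCF4 2 h RT; FI 460/530 nm; Hill fit → IC50, efficacy.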

[4] = biological target: Peroxisome proliferator-activated receptor delta (Homo sapiens) (UniProt Q03181); assay: as above
In short: as §1

[5] = biological target: Vitamin D3 receptor (Homo sapiens) (UniProt P11473); assay: qHTS assay for small molecule antagonists of vitamin D receptor signaling (AID 588541); note: potency is the fitted concentration of half-maximal effect
Chain of Vitamin D3 receptor (Homo sapiens) (P11473 whole entry, looked up): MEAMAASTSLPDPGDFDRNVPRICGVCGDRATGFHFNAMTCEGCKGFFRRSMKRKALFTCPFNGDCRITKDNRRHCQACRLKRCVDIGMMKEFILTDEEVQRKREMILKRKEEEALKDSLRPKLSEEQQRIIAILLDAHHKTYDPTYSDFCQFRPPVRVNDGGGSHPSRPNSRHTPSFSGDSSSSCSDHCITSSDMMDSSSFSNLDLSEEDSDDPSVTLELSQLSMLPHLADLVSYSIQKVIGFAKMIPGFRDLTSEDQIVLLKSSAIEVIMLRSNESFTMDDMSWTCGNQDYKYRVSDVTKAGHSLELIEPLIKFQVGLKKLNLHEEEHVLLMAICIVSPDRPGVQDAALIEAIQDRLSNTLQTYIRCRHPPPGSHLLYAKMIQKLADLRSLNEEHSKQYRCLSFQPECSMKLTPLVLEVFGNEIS
In short: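 Antagonist-mode beta-lactamase reporter assay: HEK293T VDR-UAS-bla cells were exposed to titrated compound alongside 1-alpha,25-dihydroxyvitamin D3 at 3 nM final for 16 h. Values were normalized to the 50 nM agonist control and DMSO basal, with IC50 and efficacy from Hill equation fits.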

[6] = biological target: Vitamin D3 receptor (Homo sapiens) (UniProt P11473); assay: qHTS assay for small molecule agonists of vitamin D receptor signaling (AID 588543);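 note: 0% = DMSO basal and 100% = reference agonist control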
In short: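 GeneBLAzer VDR-UAS-bla HEK293T cells in 2% charcoal-stripped FBS medium were dosed with compound titrations for 16 h at 37 °C; CCF4 β-lactamase readout (405 nm ex, 460/530 nm em). EC50 and efficacy from Hill fits, normalized to 50 nM calcitriol (100%) and DMSO (0%).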

[7] = biological target: Thyroid hormone receptor beta (Homo sapiens) (UniProt P10828); assay: qHTS assay for small molecule agonists of thyroid hormone receptor beta signaling (AID 588545)
Chain of Thyroid hormone receptor beta (Homo sapiens) (P10828 whole entry, looked up): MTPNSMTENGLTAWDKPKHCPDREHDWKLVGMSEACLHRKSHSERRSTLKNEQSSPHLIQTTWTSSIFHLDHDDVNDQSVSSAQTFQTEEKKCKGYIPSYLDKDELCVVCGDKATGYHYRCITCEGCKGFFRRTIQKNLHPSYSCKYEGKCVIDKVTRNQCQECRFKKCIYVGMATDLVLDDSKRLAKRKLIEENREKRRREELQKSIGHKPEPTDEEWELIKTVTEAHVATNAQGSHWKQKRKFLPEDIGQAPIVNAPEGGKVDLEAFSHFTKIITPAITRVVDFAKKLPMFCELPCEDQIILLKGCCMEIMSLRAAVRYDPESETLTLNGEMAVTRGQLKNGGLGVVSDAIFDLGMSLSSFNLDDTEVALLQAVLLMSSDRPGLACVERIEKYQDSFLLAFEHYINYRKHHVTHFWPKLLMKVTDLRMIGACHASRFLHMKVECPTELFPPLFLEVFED
In short: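 HEK 293 TR-UAS-bla; agonist mode; 18 hrs, 37 C; CCF4, ex 405/em 460 and 530 nm; norm. T3 10 nM = 100%, DMSO = 0%; Hill fit → EC50, efficacy.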

[8] = qHTS assay for small molecule antagonists of retinoid X receptor alpha signaling (AID 588546; active = well fitted inhibition curve with a large enough effect in the signal ratio, with a control signal flat, not every such curve was filed as active; the % refers to the signal ratio; note: potency is the fitted concentration of half-maximal effect;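 for max response: cells stimulated with 9-cis-retinoic acid as agonist; % is set by controls: 0 for no effect and ±100 for the full control effect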); settings: HEK293T RXRa-UAS-bla, beta-lactamase ratio, antagonist mode; measured here: W530 green channel, cytotoxicity proxy
In short: (§2)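 Beta-lactamase reporter inhibition, read as CCF4 fluorescence ratio (ex 405, em 460/530 nm) after 2 h at RT. HEK293T UAS-bla cells, 2500/well, were stimulated with 9-cis-RA at 500 or 100 nM final alongside test compound for 18 h at 37 C.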

[9] = biological target: Retinoic acid receptor RXR-alpha (Homo sapiens) (UniProt P19793); assay: as above; settings: HEK293T RXRa-UAS-bla, beta-lactamase ratio, antagonist mode
Chain of Retinoic acid receptor RXR-alpha (Homo sapiens) (P19793 whole entry, looked up): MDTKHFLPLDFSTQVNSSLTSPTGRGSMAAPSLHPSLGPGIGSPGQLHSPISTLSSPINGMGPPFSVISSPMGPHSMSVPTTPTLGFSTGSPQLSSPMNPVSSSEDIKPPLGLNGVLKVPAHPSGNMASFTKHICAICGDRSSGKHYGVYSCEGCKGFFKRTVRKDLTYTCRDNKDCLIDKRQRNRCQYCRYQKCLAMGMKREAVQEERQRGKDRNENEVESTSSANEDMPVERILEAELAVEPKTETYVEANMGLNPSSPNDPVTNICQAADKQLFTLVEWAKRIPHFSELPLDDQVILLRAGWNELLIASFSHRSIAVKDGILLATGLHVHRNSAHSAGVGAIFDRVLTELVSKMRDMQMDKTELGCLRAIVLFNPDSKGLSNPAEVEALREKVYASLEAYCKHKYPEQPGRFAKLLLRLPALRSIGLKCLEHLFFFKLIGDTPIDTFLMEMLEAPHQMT
In short: as §2

[10] = qHTS assay for small molecule activators of the p53 signaling pathway (AID 651743; active = well fitted activation curve with a large enough effect in the signal ratio, not every such curve was filed as active; the % refers to the signal ratio; note: potency is the fitted concentration of half-maximal effect; for activation: series mostly up to about 92 µM; % of control where 0% means no effect); settings: HCT-116 p53RE-bla, beta-lactamase FRET ratio, 16 h; activation: stronger effect = higher value
In short: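 Read-out is fluorescence intensity from the LiveBLAzer B/G FRET substrate, added for 2 hours at room temperature after HCT-116 p53RE-bla cells had been incubated with compounds for 16 hours at 37 C.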

[11] = qHTS assay for small molecule activators of the nuclear factor-kappa B (NF-kB) signaling pathway (AID 651749; active = well fitted activation curve with a large enough effect in the signal ratio; the % refers to the signal ratio; note: series mostly up to about 77 µM; % of control where 0% means no effect); settings: NF-kB-bla ME-180 cells, beta-lactamase FRET ratio, 16 h; activation: stronger effect = higher value
In short: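 Readout: beta-lactamase reporter driven by an NF-kB response element, detected fluorescently as loss of FRET. Cells were the ME-180 line, treated 16 hr at 37C with pin-transferred compound.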

[12] = biological target: Peroxisome proliferator-activated receptor alpha (Homo sapiens) (UniProt Q07869); assay: qHTS assay for small molecule agonists of the peroxisome proliferator-activated receptor alpha (PPARalpha) signaling pathway (AID 651778; active = well fitted curve in the direction sought with a large enough effect; an effect the other way counts as inactive or inconclusive; note: % of control where 0% means no effect); settings: PathHunter PPARalpha complementation, chemiluminescence, 6 h; max response: stronger effect = higher value
Chain of Peroxisome proliferator-activated receptor alpha (Homo sapiens) (Q07869 whole entry, looked up): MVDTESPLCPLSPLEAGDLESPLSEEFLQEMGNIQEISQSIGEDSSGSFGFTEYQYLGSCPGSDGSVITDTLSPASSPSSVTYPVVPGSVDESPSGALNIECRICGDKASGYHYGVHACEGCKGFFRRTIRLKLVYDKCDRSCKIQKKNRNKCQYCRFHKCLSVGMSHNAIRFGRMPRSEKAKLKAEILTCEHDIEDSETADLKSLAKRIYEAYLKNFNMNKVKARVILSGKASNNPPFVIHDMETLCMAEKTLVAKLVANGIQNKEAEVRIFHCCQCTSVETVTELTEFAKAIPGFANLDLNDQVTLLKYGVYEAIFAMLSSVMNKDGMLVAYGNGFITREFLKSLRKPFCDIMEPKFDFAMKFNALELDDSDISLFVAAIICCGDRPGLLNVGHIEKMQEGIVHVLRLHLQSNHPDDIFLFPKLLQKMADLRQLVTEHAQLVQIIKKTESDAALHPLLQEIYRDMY
In short: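 Chemiluminescence from complemented enzyme reported PPARalpha activation in cells after 6 hr of compound treatment at 37 C. The detection reagent was incubated for 60 min at room temperature, and compounds were scored as agonists.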

[13] = qHTS assay for small molecule agonists of the antioxidant response element (ARE) signaling pathway measured by Nrf2-dependant transcriptional activity - cell viability counter screen (AID 720653; active = well fitted curve in the direction sought with a large enough effect in the repeat runs; an effect the other way counts as inactive or inconclusive; note: potency is the fitted concentration of half-maximal effect; for max response: % is set by controls: 0 for no effect and ±100 for the full control effect); settings: ARE-bla HepG2 viability, CellTiter-Glo ATP luminescence, 16 h; max response: stronger effect = lower value
In short: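 Cytotoxicity counter screen: intracellular ATP quantified by CellTiter-Glo luminescence in the same ARE-bla HepG2 plates, after 16 h compound exposure and a 2 h beta-lactamase substrate step.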

[14] = qHTS assay for cell viability of HEK293 cells (AID 743288; active = well fitted curve in the direction sought with a large enough effect; an effect the other way counts as inactive or inconclusive; note: nearly all actives have a fitted effect of over 50% in size; note: potency is the fitted concentration of half-maximal effect; for max response: % is set by controls: 0 for no effect and ±100 for the full control effect); settings: ATP luminescence (CellTiter-Glo), 18 h; max response: stronger effect = lower value
In short: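 Parental HEK293 cells were seeded at 2,000 cells/well, rested at least 5 h at 37 C, then exposed to compounds in DMSO for 18 h at 37 C. Viability was read as ATP-dependent luciferase luminescence after 30 min at room temperature.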

[15] = qHTS assay for small molecule agonists of the antioxidant response element (ARE) signaling pathway measured by Nrf2-dependant transcriptional activity (AID 720636; active = well fitted curve in the direction sought with a large enough effect in the repeat runs; an effect the other way counts as inactive or inconclusive; note: potency is the fitted concentration of half-maximal effect; for activation: % of control where 0% means no effect)
In short: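 ARE-luc HepG2 cells carrying an Nrf2-responsive luciferase reporter, in medium with 1% dialyzed FBS, exposed to compound for 16 hr at 37 C, 5% CO2. Luminescence read 30 min after ONE-Glo addition.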

[16] = qHTS assay for environmental chemicals that activate the Aryl hydrocarbon Receptor (AhR) signaling pathway (AID 651777; active = well fitted curve in the direction sought with a large enough effect; an effect the other way counts as inactive or inconclusive; note: % of control where 0% means no effect; nearly all actives have a fitted effect of over 15% in size); settings: 1A2-DRE human hepatoma cells, luciferase, 24 h; activation: stronger effect = higher value
In short: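 Human hepatoma 1A2-DRE cells stably carrying a DRE/CYP1A2 promoter–luciferase reporter, 1,200 cells/well, exposed to compound 24 hr at 37 C. Luciferase read by One-Glo luminescence after 30 min at room temperature; increased signal marks AhR activation.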

[17] = qHTS assay for cell viability of the p53RE-bla HCT-116 cell line (AID 743292; active = well fitted curve in the direction sought with a large enough effect; an effect the other way counts as inactive or inconclusive; note: % is set by controls: 0 for no effect and ±100 for the full control effect; nearly all actives have a fitted effect of over 55% in size)
In short: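 CellSensor p53RE-bla HCT-116 cells (4,000/well) pre-incubated 5 h at 37 C, then exposed to compounds in DMSO for 16 h at 37 C. Viability read as ATP content by CellTiter-Glo luminescence after 30 min at room temperature.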

[18] = biological target: Nuclear receptor subfamily 1 group I member 2 (Rattus norvegicus) (UniProt Q9R1A7); assay: qHTS assay for small molecule activators of the rat pregnane X receptor (rPXR) signaling pathway (AID 651751; call rule not given here; note: 0% is about no effect); settings: rPXR reporter cells, luciferase (One-Glo), 24 h
Chain of Nuclear receptor subfamily 1 group I member 2 (Rattus norvegicus) (Q9R1A7 whole entry, looked up): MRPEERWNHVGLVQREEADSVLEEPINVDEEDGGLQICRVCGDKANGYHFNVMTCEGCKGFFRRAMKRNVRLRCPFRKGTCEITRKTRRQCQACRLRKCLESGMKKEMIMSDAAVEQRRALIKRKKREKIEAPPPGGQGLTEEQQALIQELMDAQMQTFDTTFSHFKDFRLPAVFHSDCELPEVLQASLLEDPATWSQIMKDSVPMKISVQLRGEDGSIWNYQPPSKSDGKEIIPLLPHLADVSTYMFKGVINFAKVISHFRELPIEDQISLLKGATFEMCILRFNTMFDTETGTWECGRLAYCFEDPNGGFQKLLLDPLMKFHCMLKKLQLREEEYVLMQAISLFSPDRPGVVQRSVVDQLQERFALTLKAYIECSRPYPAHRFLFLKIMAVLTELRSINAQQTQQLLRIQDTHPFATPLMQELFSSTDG

[19] = qHTS assay for small molecule agonists of retinoid X receptor alpha signaling (AID 588544); settings: HEK293T RXRa-UAS-bla, beta-lactamase reporter, 18 h; 530 nm emission;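 for activation: 0% = DMSO basal wells and 100% = reference agonist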
[20] = biological target: Retinoic acid receptor RXR-alpha (Homo sapiens) (UniProt P19793); assay: as above

CNc1cnn(-c2cccc(C(F)(F)F)c2)c(=O)c1Cl
18.9%: max response [3]
-2.6%: max response [8]
inactive: activation [1] -1.1% | outcome [2] | Potency [4] | Potency [5] | outcome [6] | Potency [7] | max response [9] 8.14% | activation [10] 1.24% | activation [11] -1.53% | max response [12] -1.19% | max response [13] 3.99% | max response [14] -7.33%

CO/N=C(/C1=NOCCO1)c1ccccc1Oc1ncnc(Oc2ccccc2Cl)c1F
inactive: activation [1] 7.75% | activation [11] 4.67% | max response [12] 18.3% | Potency [15] | max response [13] 16.2% | max response [14] 6.13%

O=[N+]([O-])c1cc(C(F)(F)F)c(Cl)c([N+](=O)[O-])c1Nc1ncc(C(F)(F)F)cc1Cl
inactive: activation [1] 2.48% | outcome [2] | max response [12] -9.03% | Potency [15]
active: Potency [5] 22.4 µM | Potency [13] 35.5 µM | Potency [14] 35.5 µM

C[Si](Cn1cncn1)(c1ccc(F)cc1)c1ccc(F)cc1
inactive: activation [1] 2.34% | Potency [5] | outcome [6] | Potency [7] | activation [10] -4.21% | activation [16] 6.54% | max response [12] -0.864% | Potency [15] | max response [13] -21.1% | Potency [17]

C=CC(=O)OCC(CC)(COC(=O)C=C)COC(=O)C=C
active: Potency [9] 44.7 µM | Potency [15] 61.1 µM | Potency [14] 50.1 µM
inactive: outcome [2] | outcome [6] | activation [11] 0.162% | activation [16] 9.7% | max response [12] -1.24% | max response [13] -3.3% | Potency [17] | max response [18] -14.4%
23.9%: max response [8]

COC(=O)C(C)Oc1ccc(Oc2ccc(Cl)cc2Cl)cc1 (configuration not stated)
20.2%: max response [19]
-8.87%: max response [8]
inactive: activation [1] -6.35% | Potency [20] | Potency [7] | max response [9] -16.7% | activation [10] -3.5% | activation [11] -0.397% | activation [16] -0.824% | Potency [15] | max response [13] -5.74% | max response [14] -4.71% | Potency [17] | max response [18] -0.585%

O=[N+]([O-])c1ccc(Nc2ccccc2)cc1
inactive: activation [1] 0.7% | outcome [6] | Potency [7] | max response [9] -16.2% | activation [10] -0.549% | activation [11] 0.166% | activation [16] 5.27% | max response [12] -1.55% | max response [13] -13.2% | max response [14] 1.82% | Potency [17]
-4.45%: max response [8]

CCCCCCCCCCCCC1=C(OC(C)=O)C(=O)c2ccccc2C1=O
inactive: outcome [6] | activation [11] -0.928% | activation [16] 1.53% | max response [12] -5.69% | Potency [15] | max response [13] -15.3% | max response [14] -22.1% | max response [18] 0.383%
active: Potency [10] 11.2 µM

C[N+]1(C)CCCCC1
-2.65%: max response [8]
inactive: outcome [2] | Potency [4] | Potency [5] | outcome [6] | Potency [20] | Potency [7] | max response [9] 0.987% | activation [10] 0.854% | activation [11] 0.391% | activation [16] 0.858% | max response [12] -0.937% | Potency [15] | max response [13] 4.82% | max response [14] -11.8% | Potency [17] | max response [18] 3.55%
-14.2%: max response [3]
-8.78%: max response [19]

COC(C)(C)CCC[C@H](C)C/C=C/C(C)=C/C(=O)OC(C)C
10.5%: max response [19]
-16.5%: max response [8]
inactive: Potency [20] | Potency [7] | max response [9] 6.26% | activation [10] -4.16% | activation [11] 0.706% | activation [16] -0.0877% | max response [12] 0.0369% | Potency [15] | max response [13] -6.46% | max response [14] -5.99% | Potency [17]

CCCOC(=O)c1cc(O)c(O)c(O)c1
inactive: activation [1] -0.748%

C=C(C)C1CC=C(C)C(OC(C)=O)C1 (configuration not stated)
inactive: activation [1] -0.422%

COc1ccc(C(=O)Nc2ccccc2)cc1[N+](=O)[O-]
inactive: activation [1] -2.07%

NC=O
inactive: activation [1] -0.541%

CC(=O)Nc1ccc(C(=O)CCl)cc1
inactive: activation [1] 2.69%

CC(O)CN(CC(C)O)CC(C)O (configuration not stated)
-0.813%: max response [8]
-32.2%: max response [3]
inactive: outcome [2] | Potency [4] | Potency [7] | max response [9] 3.2% | activation [10] -9.86% | max response [12] -2.83% | Potency [15] | max response [13] -8.2% | max response [14] -4.13% | Potency [17] | max response [18] -0.821%

CCCCCCCC(=O)Oc1c(Br)cc(C#N)cc1Br
inactive: activation [1] 1.95%

COc1cccc(N)c1
inactive: activation [1] 2.13%

Nc1ccc(N)c(Cl)c1
inactive: activation [1] -0.837%
